Only some compounds are listed: those with a hit (about 10% of all), similar ones and a draw of the others.
GLA spleen mod – inhibitors or activators of human alpha-galactosidase in spleen homogenate; AID 2107; 240,000 compounds, 0.008% hits; human spleen homogenate, 4MU-alpha-Gal fluorescence, 40 min; Potency, µM (doses to about 80 µM), for the others: top-dose activity change, negative = inhibition, actives largely listed as inhibitors;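 also: potency is read from the fitted curve at half-maximal effect; 0% = enzyme with vehicle and -100% = no enzyme basal signal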
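qHTS titration in buffer at pH 5.0. Alpha-galactosidase activity in spleen homogenate was measured via 4-methylumbelliferone release from 1 mM fluorogenic substrate after 40 min at 37C and a pH 10 stop. AC50 came from Hill fits of control-normalized data.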
GLA inh pH 4.5 – alpha-galactosidase A (human) inhibition, pH 4.5. P06280. purified enzyme, 4-MU-alpha-Gal fluorescence, pH 4.5. activity change, negative = inhibition, % at 105 µM. 230,000 tested, under 10 active;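 also: 0% = full activity with enzyme and -100% = basal without enzyme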
Target sequence (P06280 whole entry, looked up): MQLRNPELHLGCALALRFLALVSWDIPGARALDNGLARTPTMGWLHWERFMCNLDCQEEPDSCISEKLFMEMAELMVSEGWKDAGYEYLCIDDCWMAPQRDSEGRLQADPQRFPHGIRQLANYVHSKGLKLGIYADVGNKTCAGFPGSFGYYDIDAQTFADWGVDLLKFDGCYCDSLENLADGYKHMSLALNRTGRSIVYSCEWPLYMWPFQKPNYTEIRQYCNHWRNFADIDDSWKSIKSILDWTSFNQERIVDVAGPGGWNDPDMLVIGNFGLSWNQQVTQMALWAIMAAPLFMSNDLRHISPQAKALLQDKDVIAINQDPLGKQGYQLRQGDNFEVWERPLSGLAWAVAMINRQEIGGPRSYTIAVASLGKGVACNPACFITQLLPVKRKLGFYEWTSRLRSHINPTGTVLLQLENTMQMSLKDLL
HPGD inh – HPGD (human) dehydrogenase inhibition; P15428; purified HPGD, NADH fluorescence kinetic, PGE2 substrate; 150,000 compounds, 4.3% hits; Potency, µM, for the others: at the highest dose activity change, negative = inhibition, actives largely listed as inhibitors; active = well fitted inhibition curve with a large enough effect, not every such curve was filed as active; inconclusive = small, poorly fitted or top-dose-only effect, or another doubt; inactive = no such curve, though single readings can be large or run the other way; also: potency is read from the fitted curve at half-maximal effect
Target sequence (P15428 whole entry, looked up): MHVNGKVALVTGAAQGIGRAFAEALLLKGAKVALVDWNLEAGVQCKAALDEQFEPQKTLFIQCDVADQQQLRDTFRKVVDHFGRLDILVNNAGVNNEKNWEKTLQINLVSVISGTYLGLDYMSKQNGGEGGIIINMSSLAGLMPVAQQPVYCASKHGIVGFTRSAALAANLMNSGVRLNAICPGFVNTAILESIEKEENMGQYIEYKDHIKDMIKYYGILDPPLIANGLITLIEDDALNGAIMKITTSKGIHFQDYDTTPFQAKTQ
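20 nM HPGD preincubated 15 min at room temperature with compound in 50 mM Tris-HCl pH 8, 0.01% Tween 20. Started with 1 mM NAD+ and 30 uM prostaglandin E2; NADH fluorescence (360/450 nm) read 5 times over 30-s intervals, last minus first.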
ALDH1A1 inh – blocks purified human ALDH1A1 activity; 220,000 compounds, 7.3% hits; Potency, µM (top dose mostly 75.3 µM), for the others: top-dose activity, negative = inhibition, usual class: inhibitors; P00352; AID 1030; Purified ALDH1A1, NADH fluorescence, propionaldehyde substrate; active = well fitted inhibition curve with a large enough effect, not every such curve was filed as active; inconclusive = small, poorly fitted or top-dose-only effect, or another doubt; inactive = no such curve, though single readings can be large or run the other way;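 also: potency is read from the fitted curve at half-maximal effect; plate controls were no enzyme wells and a reference inhibitor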
PNC assembly inh – inhibitors of perinucleolar compartment assembly; PC3M PTB-GFP, PNC prevalence imaging, 16 h; active compounds read low; activity change (PNC), negative = inhibition, % at 10 µM; 140,000 compounds, 3.1% hits; AID 2417;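 active = readout at or below -70, meaning at least 70% loss of cells showing the perinucleolar compartment, a nuclear body marking cancer cells; inconclusive = readout between -30 and a set limit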;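 also: plate controls were DMSO wells for no effect and camptothecin positive control wells for full effect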
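Compounds are pinned in duplicate onto adhered PC3M cells stably expressing GFP-tagged PTB and incubated 16 h at 37 C. Cells are then fixed, nuclei stained with Hoechst, and PNC-positive cells counted.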
ALOX12 inhib – 12-hLO (ALOX12) enzyme inhibition. P18054. 150,000 compounds, 0.12% hits. AID 1452. Potency, µM (titrated, usually from 57.1 µM), for inactives: at the highest dose activity change, negative = inhibition, hits mostly inhibitors. purified 12-hLO, xylenol orange hydroperoxide absorbance; also: potency is read from the fitted curve at half-maximal effect; nearly all actives have a fitted effect of over 55% in size
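Xylenol orange chromogenic assay: hydroperoxide from 12hLO oxidises Fe(II), giving red-shifted Fe(III)-XO absorbance. Conditions: 150 nM enzyme, 40 uM arachidonic acid, 25 mM Hepes pH 7.0, 0.01% Triton X-100, 30 min, room temperature.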
* = called active by the depositor; [ ] = another dose, or the depositor's remark. Unless noted, calls follow the shape of the dose curve; as a rule, active = well fitted curve in the direction sought with a large enough effect; inconclusive = small, poorly fitted or top-dose-only effect, or another doubt; inactive = no such curve, though single readings can be large; an effect the other way counts as inactive or inconclusive. Unless noted, % is scaled to controls: 0 for no effect and ±100 for the full control effect.

CCN(CC)CCN(C)C(=O)CCc1nnc(-c2ccc(C)s2)o1 was read as GLA spleen mod -10%, GLA inh pH 4.5 2 and ALDH1A1 inh -92%.
For Cc1nc(SCC(=O)NCCc2ccccc2)c2oc3ccccc3c2n1 the results were GLA spleen mod -2%, GLA inh pH 4.5 9, HPGD inh -20%, ALDH1A1 inh -1%, PNC assembly inh -100* and ALOX12 inhib 7%.
Screening Cc1[nH]c(=S)sc1Cc1ccc(Cl)c(Cl)c1 returned GLA spleen mod -1%, GLA inh pH 4.5 -26, HPGD inh 16µM*, ALDH1A1 inh 25µM*, PNC assembly inh -4 and ALOX12 inhib inconclusive.
`COc1ccccc1NC(=O)Nc1ccc(Cl)c(S(=O)(=O)Nc2ccccc2OC)c1` gave GLA spleen mod 8%, GLA inh pH 4.5 -6, HPGD inh -19%, ALDH1A1 inh -12%, PNC assembly inh 44 and ALOX12 inhib -7%.
`NC1=N[C@H](c2ccc(Cl)cc2)N(c2ccc(S(=O)(=O)Nc3ncccn3)cc2)C(N)=N1` gave HPGD inh -4%, ALDH1A1 inh -4%[13.5 µM] and ALOX12 inhib 0%[11.4 µM].
`COC(=O)c1ccc(COC(=O)c2ccc(-n3cnnn3)cc2)o1` gave GLA spleen mod 1%, GLA inh pH 4.5 7, HPGD inh -17%, ALDH1A1 inh 20µM*, PNC assembly inh -23 and ALOX12 inhib 0%.
Cc1ccc(C(c2nnnn2Cc2cccs2)N2CCN(Cc3ccc4c(c3)OCO4)CC2)cc1 (stereo not given) was read as GLA spleen mod -7%, GLA inh pH 4.5 -21, HPGD inh -15%, ALDH1A1 inh 10µM*, PNC assembly inh -27 and ALOX12 inhib -21%.
O=C(NCc1ccco1)c1c(F)cccc1Cl was read as GLA spleen mod -16%, GLA inh pH 4.5 -4, HPGD inh 14µM*, ALDH1A1 inh -9%, PNC assembly inh -19 and ALOX12 inhib -2%.
For C(=C\c1ccco1)/C=N/n1cnnc1 the results were GLA spleen mod 13%, GLA inh pH 4.5 -5, HPGD inh 32µM*, ALDH1A1 inh 3.2µM*, PNC assembly inh inconclusive and ALOX12 inhib -12%.
For O=C(Nc1ccc2c(c1)OCO2)c1cc2n(n1)C(C(F)(F)F)CC(c1ccccc1)N2 (stereo not given) the results were GLA spleen mod 11%, GLA inh pH 4.5 4, HPGD inh -8%, ALDH1A1 inh 0%, PNC assembly inh 53 and ALOX12 inhib -5%.
Screening Cc1cc(=O)[nH]c(N/N=C/c2sccc2C)n1 returned GLA spleen mod 7%, GLA inh pH 4.5 10, HPGD inh 40µM*, ALDH1A1 inh 3%, PNC assembly inh -9 and ALOX12 inhib -6%.
Cc1cc(S(=O)(=O)N(Cc2ccccc2Cl)c2ccc3c(c2)CCC3)ccc1-n1cnnn1 was read as GLA spleen mod 0%, GLA inh pH 4.5 9, HPGD inh -4%, ALDH1A1 inh 5µM*, PNC assembly inh inconclusive and ALOX12 inhib 4%.
Screening COCC(=O)N1CCC2(CC1)CCN(C(=O)Nc1cccc(F)c1)CC2 returned GLA spleen mod 9%, HPGD inh 1%, ALDH1A1 inh 9% and ALOX12 inhib 0%.
Screening C1CNCCNCCCNCCNC1 returned GLA spleen mod -2%, GLA inh pH 4.5 1, HPGD inh -7%, ALDH1A1 inh 5%, PNC assembly inh -115* and ALOX12 inhib -6%.
`CCC(C)OC(=O)C1=C(C)O[C@]23OC(N)=C(C#N)[C@]12C(=O)c1ccccc13` (stereo not given in full) gave GLA spleen mod inconclusive, GLA inh pH 4.5 -2, HPGD inh -22%, ALDH1A1 inh inconclusive, PNC assembly inh -100* and ALOX12 inhib 7%.
For COCCNC(=O)CC(c1ccccc1)c1ccccc1 the results were GLA spleen mod 0%, GLA inh pH 4.5 7, HPGD inh 14µM*, ALDH1A1 inh 8%, PNC assembly inh 20 and ALOX12 inhib -4%.
`Cc1ccc(S(=O)(=O)N2CCN(Cc3ccccc3)CC2)c(C)c1N(C)S(=O)(=O)c1ccccc1` gave GLA spleen mod 2%, GLA inh pH 4.5 -3, HPGD inh -7%, ALDH1A1 inh -11%, PNC assembly inh 6 and ALOX12 inhib -4%.
CCN1CCN(CC2CC3C=CC2C3)CC1 (stereo not given) was read as GLA spleen mod 7%, GLA inh pH 4.5 -10, HPGD inh -3%, ALDH1A1 inh inconclusive, PNC assembly inh 3 and ALOX12 inhib -4%.
For O=S1(=O)C=C(Sc2nc3ccccc3s2)c2ccccc21 the results were GLA spleen mod 0%, GLA inh pH 4.5 3, HPGD inh inconclusive, ALDH1A1 inh 14µM*, PNC assembly inh inconclusive and ALOX12 inhib -12%.
Screening c1ccc(N2CCN(c3nc4cc5c(cc4s3)OCO5)CC2)cc1 returned GLA spleen mod -8%, GLA inh pH 4.5 1, HPGD inh inconclusive, ALDH1A1 inh 20µM*, PNC assembly inh 18 and ALOX12 inhib 3%.
Screening O=C(NCc1ccco1)c1cc(-c2cccs2)on1 returned GLA spleen mod 15%, GLA inh pH 4.5 7, HPGD inh inconclusive, ALDH1A1 inh 22µM*, PNC assembly inh 2 and ALOX12 inhib -2%.
Screening Cn1c(SCc2cc([N+](=O)[O-])cc3c2OCOC3)nnc1-c1ccccn1 returned GLA spleen mod -2%, GLA inh pH 4.5 5 and ALDH1A1 inh -14%.
`CN(C)CCc1c[nH]c2ccc(CS(=O)(=O)N3CCCC3)cc12` gave GLA spleen mod -5%, GLA inh pH 4.5 4, HPGD inh -6%, ALDH1A1 inh -4% and ALOX12 inhib -1%.
CC1CN(C(NC(=O)c2ccccc2)C(Cl)(Cl)Cl)CC(C)O1 (stereo not given) was read as GLA spleen mod -6%, GLA inh pH 4.5 1 and ALDH1A1 inh -8%.
For CCOC(=O)c1c(NC(=O)C2=C(C)NC(=S)NC2c2ccc(C)cc2)sc(C)c1C (stereo not given) the results were GLA spleen mod -3%, GLA inh pH 4.5 9, HPGD inh inconclusive, ALDH1A1 inh inconclusive, PNC assembly inh -22 and ALOX12 inhib inconclusive.
Screening Cc1cccc2c1N(CCCOc1ccc(C(C)(C)C)cc1)C(=O)C2=O returned GLA spleen mod -2%, GLA inh pH 4.5 -14, HPGD inh 8.9µM*, ALDH1A1 inh 0.089µM*, PNC assembly inh inconclusive and ALOX12 inhib -20%.
CCOc1ccc(/C=C2\SC(=S)N(Nc3ccccc3)C2=O)cc1OC was read as GLA spleen mod -3%, GLA inh pH 4.5 -6, HPGD inh -7%, ALDH1A1 inh 3.2µM*, PNC assembly inh -18 and ALOX12 inhib 1%.
`CN(C)CC(=O)Nc1nc(-c2ccccc2)cs1` gave GLA spleen mod 7%, GLA inh pH 4.5 -10, HPGD inh -6%, ALDH1A1 inh -2%, PNC assembly inh 45 and ALOX12 inhib 0%.
